Tgondii IFNg = T. gondii growth inhibition with IFN-gamma, primary screen, cell-based; Toxoplasma gondii growth in IFN-gamma-treated host cells; stronger effect = lower value; activity change, negative = inhibition, % (no concentration beside the values); actives 3.8% (n = 69,000); AID 1259416, 2018; in the data active means activity change below about -70%, passing the limit was not always enough;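 further: host cells are HeLa cells infected with Toxoplasma gondii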
Large screens that a line does not name were inactive; ! = not confirmed by another sample. The full list was thinned out, with hits kept by preference.

O=C(CSc1nnc(-c2ccccn2)c(-c2ccccn2)n1)c1ccc(Cl)s1	none
O=C(c1ccoc1)N1CCCC2(COCCN(c3cccnc3)C2)C1 (centres undefined)	none
Cc1ccc2cc(CN(CCO)CCO)c(=O)[nH]c2c1	none
Cc1oc(-c2ccccc2)nc1Cc1noc(Cc2c[nH]c3ccccc23)n1	none
COC[C@@]12COC[C@@H]1CN(CCOCc1ccccc1)C2	none
Cc1ccc(C(C)N2CCN(C(=O)c3c(-c4ccncc4)noc3C)CC2)cc1 (centres undefined)	none
COc1ccc(-c2nc(NC3CCN(Cc4ccccc4)CC3)c3ccccc3n2)cc1	none
Cc1cc(Cc2c(F)cccc2F)cc(C2CCN(C(=O)CC3CCCCO3)CC2)n1 (centres undefined)	none
CN1Cc2ccccc2CC2(CCN(c3ccccn3)CC2)C1=O	none
COc1ccc(CC2CN(C(=O)Cc3cnc(C)[nH]c3=O)CCO2)cc1 (centres undefined)	none
C[C@H]1CN2C[C@H](O)CC2CN1Cc1cc2cc3c4c(c2oc1=O)CCCN4CCC3 (some centres undefined)	none
Cc1ccc(C(=O)Oc2ccc(C)cc2-n2nc3ccccc3n2)cc1	none
CCOCC1CN(C(=O)c2ccc[nH]2)Cc2ccnn2C1 (centres undefined)	none
CCN1c2cc(C)ccc2-n2cccc2C12CCN(S(=O)(=O)c1ccc(C(C)(C)C)cc1)CC2	none
c1cc(-c2cnn3cc(-c4ccc(N5CCNCC5)cc4)cnc23)c2cccnc2c1	Tgondii IFNg -84
C=CCn1c(=S)sc2c(N3CCN(c4ccccc4)CC3)ncnc21	none
Cc1ccc(-c2nc(Cn3nnc(-c4nc(-c5cccc(Br)c5)no4)c3C)c(C)o2)cc1	none
CCN(C)C(=O)c1ncn2c(C3CCN(Cc4cccnc4)CC3)ccnc12	none
CCc1ccc(S(=O)(=O)N2CCC(C(=O)NCCc3csc(-c4ccccc4)n3)CC2)cc1	none
CN1C(=O)N(C)C2(C(=O)NCc3ccccc3)N=CNN=C12 (centres undefined)	none
C[C@H](CO)N1C[C@H](C)[C@H](CN(C)C(=O)Nc2ccc(C(F)(F)F)cc2)Oc2ccc(NS(=O)(=O)c3ccc(Cl)cc3)cc2CC1=O	none
O=c1[nH]c2cc3c(cc2cc1CN(CCO)Cc1nnnn1Cc1ccccc1)OCCO3	Tgondii IFNg -82
Cc1ccc(N2CCN(c3nc(-c4ccc(Cl)cc4)nc4ccccc34)CC2)c(C)c1	none
NC(=O)C(c1ccccc1)C1CCCC1 (centres undefined)	none
CCOCc1nnc(NC(=O)Cc2coc3cc(C)c(C)cc23)s1	none
c1cc2cc(CN3CCC4(CCOCC4)CC3)ccc2[nH]1	none
C[C@H]1CN([C@@H](C)CO)S(=O)(=O)c2ccc(C#CCC3CCCC3)cc2O[C@@H]1CN(C)C(=O)c1cnccn1	none
CC(C)(C)c1ccc(C(=O)Nc2ccc3oc(-c4ccccc4)nc3c2)cc1	Tgondii IFNg -84
Cc1cccc(-c2nnc(-c3nc(NCc4cccnc4)c4ccccc4n3)o2)c1	none
CCCC(=O)N1CCN(CCC)C(=O)C1Cc1cccc(-c2ccncc2)c1 (centres undefined)	none
Cc1nc(-c2ccc(F)cc2)sc1CCNC(=O)C12CC3CC(CC(C3)C1)C2	Tgondii IFNg -91
CN1CCN(C(=O)CN2C(=O)c3cccc4cccc(c34)C2=O)CC1	none
Cc1ccc(C(=O)Nc2ccc(-c3nc(Cn4nc(C)cc4C)c(C)o3)cc2)cc1	none
CC(C)c1ccc2c(c1)CCC1C(C)(C(N)=O)CCCC21C (centres undefined)	Tgondii IFNg -72
Cc1noc(C)c1C1CCCN1Cc1cccn1-c1nccs1 (centres undefined)	none
Cc1ccc(C(=O)CSc2ncnc3c(-c4ccc(Cl)cc4)nsc23)cc1	Tgondii IFNg -85
Cn1nccc1C(=O)N1CCc2c([nH]c3ccccc23)C1c1ccc(Cl)cc1 (centres undefined)	Tgondii IFNg -114.9
COc1ccc(Cl)cc1NC(=O)Nc1ccccc1	Tgondii IFNg -83
N#Cc1cccc(NC2COC3(CCN(C(=O)NC4CC4)C3)C2)n1 (centres undefined)	none
COc1ccc(CN2C(=O)N(C)C3(CCN(Cc4cccc(Oc5ccccc5)c4)CC3)C2=O)cc1	Tgondii IFNg -81
O=C1CC(c2ccsc2)c2cc3cn[nH]c3cc2N1 (centres undefined)	none
CCSc1ncc(CN(C)Cc2n[nH]c3c2CCCC3)cn1	none
S=C(NCCCn1ccnc1)Nc1cc(Cl)ccc1Cl	none
Cc1nc(-c2cccc(F)c2)sc1CCNC(=O)c1ccc(C(C)(C)C)cc1	none
C[C@H](CO)N1C[C@H](C)[C@@H](CN(C)C(=O)Nc2ccc(C(F)(F)F)cc2)OCCCC[C@H](C)Oc2ccc(NS(=O)(=O)c3cn(C)cn3)cc2C1=O	none
COc1cccc(CC2(CO)CCN(C(=O)c3cc4cc(F)ccc4[nH]3)CC2)c1	none
COc1cccc(NC(=O)CN2CCC3(CC2)N=C(c2cccc(Cl)c2)C(=O)N3)c1	none
O=C(Cn1ncc2c(N3CCCCC3)ncnc21)N1CCN(c2ccccc2F)CC1	none
COc1cc(-c2cc(Cl)ccc2NC(C)=O)cc(OC)c1OC	none
O=C(Nc1cccnc1)c1ccnn1-c1ccc2ccc(-c3cccnc3)cn12	none
Cc1cccc(CN2CCC3(CCN(S(=O)(=O)C4CC4)C3)C2=O)c1 (centres undefined)	none
CCOc1ccc(CCNC(=O)C2=C(C)C(=O)OC23CCN(S(C)(=O)=O)CC3)cc1	none
COCCCNC(=O)c1ccc(-c2nc(CN3CCc4ccccc43)c(C)o2)cc1	none
Cc1ccc(NC(=O)Cn2c(=O)cc(-c3nc(C4CC4)no3)c3ccccc32)cc1F	none
COc1ccc(CCN2C[C@@H]3CCN(C(=O)c4cnc(C)cn4)CC[C@H]3S2(=O)=O)cc1	none
Cc1cccnc1CCn1cnc(-c2ccccc2)c1-c1cccc2nonc12	none
O=C1N(Cc2ccccc2)C(=O)C2(CCN(Cc3c[nH]c4ccccc34)CC2)N1CCc1ccccc1	Tgondii IFNg -77
Cc1ccc(NC(=O)Nc2ccc(-c3nc(-c4ccccc4)co3)cc2)cc1	none
O=C(OCCCN1CCOCC1)c1ccc(O)cc1O	none
O=S(=O)(Cc1noc(-c2ccsc2)n1)c1ccccn1	none
C[C@@H]1CCCCO[C@@H](CN(C)Cc2ccc(Cl)c(Cl)c2)[C@H](C)CN([C@@H](C)CO)C(=O)c2cc(NS(=O)(=O)c3cccs3)ccc2O1	none
Cc1ccc(CC2(O)CC(C)N(C)CC2C)cc1 (centres undefined)	none
CCc1csc(-c2cccc(C(=O)N3CCCC3)c2)n1	none
COc1cc(C(=O)NCc2ccc(-c3nn(C)cc3-c3ccncc3)cc2)nc(OC)n1	Tgondii IFNg -102
CN1C[C@H](C(=O)N[C@]2(C)O[C@@]3(O)[C@@H]4CCCN4C(=O)[C@H](Cc4ccccc4)N3C2=O)C[C@@H]2c3cccc4[nH]cc(c34)C[C@H]21	none
CC(=O)N1CCC(C(=O)NCc2ccccc2)(N(C(=O)c2ccc(C)cc2)c2ccc(C(C)C)cc2)CC1	Tgondii IFNg -98
Cc1ccccc1-c1ccc2c(c1)O[C@@H](CN(C)C(=O)Nc1ccc(C(F)(F)F)cc1)[C@H](C)CN([C@@H](C)CO)S2(=O)=O	Tgondii IFNg -99.5
CCOc1cccc(C2c3[nH]c4ccccc4c3CCN2C(=O)c2ccncc2)c1 (centres undefined)	Tgondii IFNg -84
CCCC(=O)N1CCCN(c2nc(N)c3cc(OC)c(OC)cc3n2)CC1	none
CCc1ccc(Nc2nc(-c3nnc(-c4ccccc4)o3)nc3ccccc23)cc1	none
O=C(C1CCC1)N1CCc2c([nH]c3ccccc23)C1c1ccc(Cl)cc1 (centres undefined)	none
Cc1ccccc1NC(=O)CN(c1cc(Cl)ccc1C)S(C)(=O)=O	none
CC(=O)NCCc1csc(-c2ccc(F)cc2)n1	none
COc1ccc(CN2C[C@@H]3CCN(C(=O)c4ccn[nH]4)CC[C@H]3S2(=O)=O)cc1	none
CC(C)(C)n1nc(-c2ccc(Cl)cc2)c2c(N)ncnc21	Tgondii IFNg -90
CCN(C(=O)c1cc2cccnc2n(Cc2ccccc2)c1=O)C1CCCCC1	none
Cc1ccc(CN2CCC3(CCC3NC(=O)c3cnccn3)CC2)o1 (centres undefined)	none
Cc1ccc2c(c1)c(-c1nc(CC3CCN(C)CC3)no1)nn2C	none
Fc1ccc(N2CCCN(Cc3ccc4nonc4c3)CC2)cc1	none
